D1 potentiator: Potentiators of Human D1 Dopamine Receptor: qHTS; HEK293 TREx D1 cells, calcium flux, dopamine EC20 potentiation; potentiation, % at 10 µM; 360,000 compounds, 0.036% hits; AID 504651, 2011; in the data active means potentiation above about 30%; further: 0% is about no effect
Target sequence (P21728 whole entry, looked up): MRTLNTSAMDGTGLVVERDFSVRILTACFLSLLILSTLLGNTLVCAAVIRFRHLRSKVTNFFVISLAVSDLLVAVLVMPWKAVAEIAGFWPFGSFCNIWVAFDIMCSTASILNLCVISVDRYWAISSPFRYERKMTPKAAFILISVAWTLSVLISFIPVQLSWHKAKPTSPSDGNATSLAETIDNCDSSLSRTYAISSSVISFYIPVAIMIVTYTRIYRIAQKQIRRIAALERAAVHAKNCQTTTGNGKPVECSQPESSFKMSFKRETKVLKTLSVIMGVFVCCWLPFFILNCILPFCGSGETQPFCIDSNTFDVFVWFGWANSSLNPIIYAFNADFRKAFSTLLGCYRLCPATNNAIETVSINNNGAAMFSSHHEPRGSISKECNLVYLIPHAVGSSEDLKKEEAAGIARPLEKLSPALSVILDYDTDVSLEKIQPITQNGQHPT
D1 ag: Allosteric Agonists of the Human D1 Dopamine Receptor: qHTS; HEK293 T-REx D1 cells, calcium flux, agonist mode; activation, % at 2 µM; 360,000 compounds, 1% hits; AID 504660, 2011; in the data active means activation above about 30%; further: 0% is about no effect
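Agonism was scored from calcium flux recorded over 180 s (1 read/s) after pintool compound addition, following a 10-cycle baseline. Cells were inducible force-coupled HEK293 TREx D1, plated overnight at 30 C and loaded with no-wash calcium dye.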
D1 antagonist: Antagonist of Human D 1 Dopamine Receptor: qHTS. 360,000 compounds, 3.2% hits. D(1A) dopamine receptor (Homo sapiens), P21728. AID 504652, 2011. activity change, negative = inhibition, % at 10 µM. HEK293 TREx D1 cells, calcium flux, dopamine EC80; active compounds read low; in the data active means activity change below about -30%; further: on the % scale 0 is the no-effect control and ±100 the full control effect
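HEK293 T-REx cells expressing inducible, force-coupled D1 receptor; no-wash Ca dye, 30–90 min RT. Cmpd → 180 s read at 1 Hz → EC80 DA → 180 s read.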
USP2a inh: qHTS Assay for Inhibitors of Ubiquitin-specific Protease USP2a Using CHOP2 as the Reporter; Ubiquitin carboxyl-terminal hydrolase 2 (Homo sapiens), O75604; Potency, µM (series often up to 38.3 µM), for the others: top-dose activity change, negative = inhibition, hits mostly inhibitors; AID 463254, 2010; USP2 core, Ub-CHOP2 coupled fluorogenic reporter, 485/531; 330,000 compounds, 0.01% hits;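 further: potency means the concentration at half of the fitted maximal effect; plate controls were DMSO wells for no effect and full inhibition by NEM control for full effect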
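Cell-free coupled assay: 10nM USP2 core preincubated 30min RT with compound in Tris-HCl pH 8.0/CaCl2/CHAPS buffer, then 25nM Ub-CHOP2 and 25nM reporter substrate; fluorescence (Ex 485/Em 531) read after 60min RT, normalized to NEM inhibition, concentration-response curves fitted.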
GALK inhibitor: qHTS Assay for Inhibitors of Human Galactokinase (GALK) | P51570 | Purified GALK, Kinase-Glo residual ATP luminescence | Potency, µM (highest dose often 57.5 µM), inactives show at the top dose activity change, negative = inhibition, hits mostly inhibitors | 270,000 compounds, 0.007% hits | AID 1868, 2009; further: potency means the concentration at half of the fitted maximal effect; on the % scale 0 is the no-effect control and ±100 the full control effect
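The enzyme phosphorylates galactose (100 uM) using ATP (35 uM); inhibition is detected as higher residual ATP, quantified by bioluminescence after 1 h reaction at room temperature, pH 8.0.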
Eya2 phos inh: qHTS Assay for Inhibitors of the Phosphatase Activity of Eya2; Protein phosphatase EYA2 (Homo sapiens), O00167; recombinant Eya2, OMFP fluorescence dephosphorylation (OMFP is methylfluorescein phosphate); Potency, µM (doses to about 76.9 µM), without a hit: at the top dose activity, negative = inhibition, most hits filed as inhibitors; 330,000 compounds, 0.006% hits; AID 488837, 2010; further: potency means the concentration at half of the fitted maximal effect; on the % scale 0 is the no-effect control and ±100 the full control effect
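Eya2 protein (added as 0.2 uM solution) was preincubated with compound for 10 min at ambient temperature in 50 mM HEPES pH 7.5, 50 mM NaCl, 5 uM MgCl2, 0.05% BSA, 1 mM DTT. OMFP (added at 50 uM) then reacted 10 min; fluorescence read at 485/525 nm.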
Starred values were filed as active, the others as inactive; · = no result shown. A selection: hits, their analogues and other compounds. The true share with any hit is near 3.9%. Unless noted, the call rests on the fitted dose curve; in most records, active means well fitted inhibition curve with a large enough effect; inconclusive means small, poorly fitted or top-dose-only effect, or effect the other way; inactive means flat fitted curve, though single readings scatter.

SMILES | D1 potentiator | D1 ag | D1 antagonist | USP2a inh | GALK inhibitor | Eya2 phos inh
CC(=O)c1c(C)n(-c2ccc(Cl)cc2)c2ccc(OC(=O)COc3ccccc3)cc12 | -2 | 5 | -12 | · | · | ·
Cc1cc(=O)oc2cc(OCc3ccc(C(=O)N4CCN(c5ccccc5)CC4)cc3)ccc12 | -4 | 1 | -37* | -2% | 0% | -2%
O=C(COC(=O)c1nc(Cl)ccc1Cl)NC1CCCCCC1 | -4 | 9 | -31* | 2% | · | 17%
COC(=O)c1cc(Nc2nc3ccccc3nc2NS(=O)(=O)c2ccc(C)cc2)ccc1Cl | -4 | 17 | -31* | · | · | ·
Cc1csc2nc(CNS(=O)(=O)N(C)C)cn12 | · | 1 | -72* | -1% | 0% | 3%
O=[S+]([O-])(c1ccc2c(c1)OCCO2)N1CCN([S+](=O)([O-])c2c(F)cc(F)cc2Br)CC1 | 0 | 1 | -11 | · | · | ·
CCc1ccccc1OCCCCN1CCCCC1 | -10 | 4 | -56* | -5% | 3% | -9%
N/C(=N\OC(=O)COc1ccc(Cl)cc1)c1cccnc1 | -2 | 3 | 0 | 1% | 1% | -3%
COc1ccc(C)cc1NC(=O)NCc1cccn1Cc1ccccc1 | 1 | 1 | -2 | · | · | ·
O=C1C(Cl)=C(NCCCO)C(=O)c2ccccc21 | -5 | 2 | 0 | 1% | -1% | -5%
C/C(N)=C(/C#N)C(=O)COC(=O)c1ccc(C#N)cc1 | -7 | 4 | -44* | -1% | 16% | -6%
CCCCn1c2nc3ccccc3nc2c2c(=O)n(CCC(C)C)cnc21 | -3 | 3 | -42* | -2% | -1% | 9%
CCCOc1ccc(N2C(=O)CC(NCc3cccs3)C2=O)cc1 (configuration not stated) | -3 | -1 | -3 | 4% | -3% | 5%
CCN1C(C(=O)c2ccccc2)=C(OC(=O)c2ccccc2OC)c2ccccc2S1(=O)=O | -4 | 6 | -4 | · | · | ·
CCN(CC)S(=O)(=O)c1ccc(N2CCN(CCO)CC2)nc1 | -7 | 2 | -71* | -4% | 2% | 12%
COc1cc(CNC2CCCC2)cc(Cl)c1OCc1ccccc1F | 13 | 157* | -58* | 0% | 0% | -1%
CCOc1ccccc1NC(=O)Cn1c(=O)n(-c2ccc(F)cc2)c(=O)c2c3c(sc21)CN(C(C)=O)CC3 | -6 | 1 | 18 | · | · | ·
O=C(COC(=O)/C=C/c1ccc(C(F)(F)F)cc1)NCc1ccco1 | -7 | 6 | -31* | 0% | -7% | -13%
COc1cccc(N=C2NC(=O)/C(=C/c3cc([N+](=O)[O-])ccc3O)S2)c1 | 3 | 83* | 34 | 2% | -17% | 5%
Cc1ccc(-c2cc(C(F)F)nc(N3CCOCC3)n2)cc1 | 1 | 3 | 13 | -1% | 4% | -4%
O=C(Nc1cccc(F)c1)c1c(F)c(F)c(F)c(F)c1F | -5 | 18 | -36* | -4% | 0% | -15%
O=C(Cn1cc(CNC(=O)c2ccccc2)nn1)Nc1cc(C(F)(F)F)ccc1Cl | 1 | -1 | -2 | · | · | ·
Cc1cc2c(s1)c1cnn(Cc3ccc(F)c(Cl)c3)c(=O)c1n2C | -4 | 0 | -11 | · | · | ·
O=C(O)CSc1nc2ccccc2n1Cc1ccccc1 | -3 | 1 | -23 | -1% | -2% | -4%
Cc1ccc(NC(=O)C2CCCN2S(=O)(=O)c2ccc3c(c2)C(C)(C)C(=O)N3C)cc1 (configuration not stated) | -3 | 0 | -12 | · | · | ·
CCOc1ccc(-c2cc3c(=O)n(Cc4nc(-c5cccc(OC)c5OC)oc4C)ccn3n2)cc1Cl | 5 | 0 | 4 | · | · | ·
